Hits are enriched below; roughly 28% of the tested compounds scored in any of these assays.
Pyk2 oligo antag: antagonists of Pyk2 self-association, primary screen, Q293 cells, FERM NanoBiT luminescence, HTS; Protein-tyrosine kinase 2-beta (Homo sapiens), Q14289; active compounds read low; z-score (the deposit names both 25 µM and 10 µM); 99,000 tested, 0.83% active;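 active = Z-score of -3 or lower, scaled per plate to the spread of control and sample wells; inactive = z-score above -3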;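 also: negative z-score means lost luminescence so less FERM oligomerization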
CYP2C9 act: human CYP2C9 activators, primary screen, biochemical, luminescence. activation factor at 5 µM. Cytochrome P450 2C9 (Homo sapiens), P11712. recombinant CYP2C9, luciferin-H conversion; active compounds read high; factor 1 = untreated enzyme, 0 = blocked. 96,000 tested, 1.4% active;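 active = activation factor of 2 or more for CYP2C9 at a 5 µM dose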;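 also: 0 = sulfaphenazole-blocked wells and 1 = vehicle-only wells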
Target sequence (P11712 whole entry, looked up): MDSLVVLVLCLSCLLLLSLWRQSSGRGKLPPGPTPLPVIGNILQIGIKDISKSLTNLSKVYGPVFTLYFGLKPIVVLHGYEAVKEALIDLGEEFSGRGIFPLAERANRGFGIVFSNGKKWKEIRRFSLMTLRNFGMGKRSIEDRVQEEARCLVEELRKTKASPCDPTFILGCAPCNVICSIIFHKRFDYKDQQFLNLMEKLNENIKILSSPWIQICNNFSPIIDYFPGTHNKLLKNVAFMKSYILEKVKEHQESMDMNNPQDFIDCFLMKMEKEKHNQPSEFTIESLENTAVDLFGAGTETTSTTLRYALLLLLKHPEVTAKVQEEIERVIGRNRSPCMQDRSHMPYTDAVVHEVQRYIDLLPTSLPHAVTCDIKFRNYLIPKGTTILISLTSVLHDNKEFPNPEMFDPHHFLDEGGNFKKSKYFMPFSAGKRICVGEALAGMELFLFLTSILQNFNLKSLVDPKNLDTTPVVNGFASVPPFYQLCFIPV
CYP2C19 activ: human CYP2C19 activators, primary screen, biochemical, luminescence | 96,000 tested, under 10 active | recombinant CYP2C19, luciferin-H EGE luminescence; active compounds read high; 0 = fully inhibited enzyme, 1 = untreated enzyme | AID 1025, 2008 | activation factor at 5 µM | Cytochrome P450 2C19 (Homo sapiens), P33261;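 active = activation factor of at least 2 at 5 µM in the primary screen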;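 also: 0 = wells with 2.5 mM tranylcypromine and 1 = vehicle-only wells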
CYP2C9 inhib: blockers of cytochrome P450 2C9 activity – biochemical, luminescence, ADME assay, primary screen; 96,000 tested, 20% active; inhibition, % at 5 µM; AID 777, 2007; CYP2C9 Supersomes, luciferin-H conversion;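 active = blocking of liver enzyme CYP2C9 beyond about 50% at 5 µM, limit read from the data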
CYP2C19 inhib: blockers of cytochrome P450 2C19 activity – biochemical, luminescence, ADME assay, primary screen | P33261 | CYP2C19 Supersomes, luciferin-H EGE luminescence, 30 min | inhibition, % at 5 µM | 96,000 tested, 21% active | AID 778, 2007;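 active = CYP2C19 inhibition above a set limit at 5 µM in the primary screen, cut at about 50% in these data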;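 also: plate controls were negative control wells for no effect and 2.5 mM tranylcypromine positive control for full effect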
* marks the source's active call; other numbers are inactive results; . = no result given.

SMILES | Pyk2 oligo antag | CYP2C9 act | CYP2C19 activ | CYP2C9 inhib | CYP2C19 inhib
Cc1cccc(OCc2nnc(SCC(=O)Nc3cc(C)on3)n2C)c1 | 0.6 | 0.9 | 0.9 | 11 | 10
Cc1ccc(Nc2cc(C)nc(-c3ccccc3O)n2)cc1 | -0.01 | 0.4 | 0.8 | 55* | 20
Fc1ccc(-n2[nH]nnc2=S)cc1N1CCCC1 | 0 | 0.5 | 1 | 50* | -2
O=C(CSc1nnc(-c2csc3c2CCCC3)o1)Nc1ccccc1 | . | 1.1 | 1.1 | -8 | -10
N#CC1=C(N)Oc2n[nH]c(-c3ccc(F)cc3)c2C1c1ccncc1 (stereo not drawn) | 1 | 0.3 | 0.6 | 69* | 41
CCn1c(COc2ccccc2)nnc1SCC(=O)Nc1cc(C)ccc1OC | -0.14 | 2.1* | 0.5 | -108 | 46
Cc1onc(-c2ccccc2)c1C(=O)OCC(=O)c1ccccc1 | -1.8 | 0.5 | 0.3 | 54* | 69*
O=C(COC(=O)c1cccs1)c1ccc2ccccc2c1 | -0.7 | . | . | . | .
O=C(NCc1ccc2c(c1)OCO2)c1c(F)c(F)c(F)c(F)c1F | 1.2 | 0.7 | 0.2 | 28 | 81*
CCc1ccc(S(=O)(=O)NCc2csc(-c3ccccc3)n2)s1 | 1.8 | 0.2 | 0.6 | 76* | 41
Cc1ccccc1-c1nc2ccccc2c(=O)n1C1CCS(=O)(=O)C1 (stereo not drawn) | 0.11 | 1 | 0.1 | 3 | 88*
O=C(CC(SCCO)c1ccc(F)cc1)c1ccco1 (stereo not drawn) | -0.38 | 0.7 | 0.8 | 26 | 22
Cc1ccc2nc(C)c(C(=O)N/N=C/c3ccccc3[N+](=O)[O-])cc2c1 | 0.45 | . | . | . | .
COc1ccc(C2CC(=O)c3cnc(NC(=O)c4ccccc4)nc3C2)cc1OC (stereo not drawn) | . | 0.3 | 0.9 | 70* | 10
CCOC(=O)Cc1csc(NC(NC(=O)CC)(C(F)(F)F)C(F)(F)F)n1 | -0.43 | 1 | 1 | -2 | -4
O=C(COc1ccc(S(=O)(=O)NC2CCCCC2)cc1Cl)Nc1ccc2c(c1)OCO2 | 0.35 | 0.1 | 0.5 | 87* | 50
COc1cc(C(=O)Sc2ccc(Cl)cc2)cc(OC)c1OC | -0.43 | 0.9 | 0.7 | 6 | 31
O=C(CSc1nnnn1-c1ccccc1)N1CCc2ccccc2C1 | 0.49 | 0.8 | 0.4 | 15 | 65*
Cc1ccc(-n2nc(C)c3c(C)cc(=O)[nH]c32)cc1 | -0.59 | 0.7 | 0.8 | 33 | 16
CCCCCc1ccc(S(=O)(=O)NCCc2ccncc2)cc1 | -0.36 | 0 | 0 | 97* | 100*
O=C(c1ccccc1)c1cc2ccc(O)cc2oc1=O | -0.28 | 0.2 | 0.1 | 80* | 93*
O=c1cc2c(nn1Cc1c(Cl)cccc1Cl)-c1ccccc1CC2 | -1.2 | 0.5 | 0.6 | 50* | 36
COc1ccc(CCNC(=O)Cn2c(-c3nonc3N)nc3ccccc32)cc1OC | -1.2 | 0.5 | 0.1 | 48 | 89*
CCOC(=O)CSC1=C(C#N)C(c2ccc(C)cc2)C2=C(CCCC2=O)N1 (stereo not drawn) | -1.1 | 0.2 | 0.8 | 78* | 21
CCOC(=O)c1c(NC(C)=O)no[n+]1[O-] | 1 | . | . | . | .
SMILES | Pyk2 oligo antag | CYP2C9 act | CYP2C19 activ | CYP2C9 inhib | CYP2C19 inhib
CNc1c([N+](=O)[O-])cnn1-c1ccc(C)cc1 | 0.14 | 0.8 | 0.8 | 20 | 16
CCc1cccc(NC(=O)CSC2=NS(=O)(=O)c3ccccc32)c1 | . | 0.9 | 0.8 | 13 | 24
CN(C)c1ccc(-c2noc(-c3ccccc3O)n2)cc1 | -0.82 | 1 | 0.9 | 2 | 12
CCOC(=O)N1CCN(C(=O)CN(C)S(=O)(=O)c2ccc(OC)c(OC)c2)CC1 | 0.77 | 1.4 | 1 | -44 | -5
CC(C)C(O)P(=O)(OCc1ccccc1)c1ccc(N(C)C)cc1 (stereo not drawn) | 1.1 | 0.9 | 0.5 | 5 | 54*
COC(=O)c1sc(NC(=O)CSc2nnnn2-c2ccc(C)cc2C)nc1C | 0.87 | 1 | 0.5 | 2 | 48
O=C1c2ccccc2C(=O)N1c1ccc(S(=O)(=O)N2CCN(c3ccccc3)CC2)cc1 | 1.6 | 0.9 | 0.9 | 15 | 6
CCOC(=O)c1ccc(NC(=O)CSc2nc3cccnc3n2C)cc1 | 0.7 | . | . | . | .
COc1ccc(CCNC(=O)CCC(=O)N2CCN(S(=O)(=O)c3ccccc3)CC2)cc1OC | 0.09 | 0.7 | 0.6 | 33 | 44
Cc1cccc(NC(=O)CCn2nc(C)cc2C)c1 | 0.08 | 2.6* | 0.3 | -160 | 71*
O=C1CC(O)(C(F)(F)F)Oc2c1ccc1ccccc21 (stereo not drawn) | -1.2 | 0 | 0.2 | 96* | 84*
O=C(c1ccc([N+](=O)[O-])cc1)N(Cc1ccc(Cl)cc1)N1C(=O)CCCC1=O | -0.07 | 0.9 | 0.5 | 12 | 51*
Cc1ccccc1N(CC(=O)N/N=C/c1ccc(Cl)cc1)C(=O)c1ccccc1 | -2.2 | 0 | 0.3 | 98* | 68*
CC(=O)Nc1ccc(S(=O)(=O)NCC(C)NS(=O)(=O)c2ccc(NC(C)=O)cc2)cc1 (stereo not drawn) | -0.62 | 1 | 0.9 | 4 | 9
Cc1cc(C)n2nc(C(=O)Nc3cccnc3)nc2n1 | 0.21 | 1.1 | 1.1 | -8 | -5
COc1ccc(N(CC(=O)Nc2cc(OC)ccc2OC)S(=O)(=O)c2c(C)nn(C)c2C)cc1 | . | 0.2 | 0.2 | 84* | 76*
CCOC(=O)c1ccc(NC(=O)CSc2nnc(CNC(=O)c3ccccc3F)o2)cc1 | 1.6 | 0.6 | 0.7 | 40 | 27
Cc1nnc(SCC(=O)NCc2ccco2)n1-c1ccc(F)cc1 | 0.55 | . | . | . | .
CC1Cc2ccccc2N1C(=O)COC(=O)C1=COCCO1 (stereo not drawn) | -0.51 | 1.1 | 1 | -9 | 3
O=c1nc2sc3ccccc3n2c(=O)n1-c1cccc(Cl)c1 | 0.48 | 0.7 | 0.3 | 28 | 68*
O=C(O)c1ccc(Cl)c(S(=O)(=O)NCC2CCCO2)c1 (stereo not drawn) | -0.72 | 1.1 | 1.1 | -11 | -7
Cn1c(O)c(C=Nc2ccc(Cc3ccncc3)cc2)c(=O)n(C)c1=O | . | 0.3 | 0.1 | 73* | 88*
COc1cc(NC(=O)C2CCN(S(=O)(=O)c3cnc[nH]3)CC2)cc(OC)c1OC | 0.86 | 0.3 | 0.8 | 72* | 20
CC(C)Nc1oc(Cc2cccc3ccccc23)nc1C#N | 0.28 | 0.4 | 0 | 56* | 99*
CCOC(=O)N1CCN(C(=O)c2ccc(Cl)c(S(=O)(=O)Nc3ccccc3)c2)CC1 | 0.28 | 0.2 | 0.7 | 80* | 35
CCN1C(=O)c2cccc3c(S(=O)(=O)NCCCN4CCOCC4)ccc1c23 | 2.1 | 0.5 | 0.5 | 46 | 54*
